Only some compounds are listed: those with a hit (about 3.7% of all), similar ones and a draw of the others.
PfHsp90 set2 – inhibits growth of yeast expressing Plasmodium falciparum Hsp90; inhibition, % at 9.4 µM; S. cerevisiae expressing PfHsp90, BacTiter-Glo ATP, 48 h; yeast lacking PDR1 and PDR3 efflux regulators; 310,000 compounds, 0.32% hits; AID 504621;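 active = every replicate shows inhibition above about 80%, whatever the replicate mean, limit read from the data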;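 note: 0% = DMSO neutral controls and 100% = 20 µM radicicol positive controls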
tim23-1 inh – growth inhibitors of tim23-1 mutant yeast. 330,000 compounds, 1.3% hits. S. cerevisiae tim23-1 growth, BacTiter-Glo luminescence, 24 h. inhibition, % at 20 µM;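 active = growth inhibition of the mutant yeast at or above 50%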;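 note: temperature-sensitive mutant grown at 25 °C; plate controls were DMSO-treated mutant yeast for no effect and medium wells lacking yeast for full effect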
tim10-1 inh – tim10-1 yeast growth inhibition. S. cerevisiae tim10-1 ts strain growth, BacTiter-Glo, 24 h. inhibition, % at 20 µM. 330,000 compounds, 2.2% hits. AID 463190;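 active = inhibition of at least 40%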;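 note: mutant grown at 25 °C; 0% = DMSO wells with yeast and 100% = wells holding no yeast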
V-ATPase pH – alters yeast V-ATPase proton transport; S. cerevisiae, pHLuorin cytosolic pH fluorescence; response, % at 10 µM; 350,000 compounds, 0.37% hits; AID 504577; in the data active = response mostly above about 7.3%, no sharp cut-off; inactive = mostly below about 5.4%; note: actives read high
TIM10 inh – growth inhibitors of TIM10 yeast strain. 330,000 compounds, 1.4% hits. inhibition, % at 10 µM. S. cerevisiae TIM10 strain growth, BacTiter-Glo luminescence, 24 h;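 active = inhibition of 40% or more at the single tested concentration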;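 note: wild-type TIM10 isogenic control strain grown at permissive 25 °C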
tim10-1 conf – confirmation of tim10-1 mutant yeast growth inhibitors | shares compounds with tim10-1 inh | S. cerevisiae tim10-1 ts strain growth, BacTiter-Glo, 24 h | inhibition, % at 20 µM | 7,400 compounds, 56% hits | AID 463213;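 active = inhibition of yeast growth at or above a set limit in either of two repeat tests at 20 µM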;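 note: tim10-1 mutant grown at permissive 25 °C to find synthetic lethal compounds; 0% = DMSO yeast wells and 100% = medium wells without yeast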
Numbers without * were called inactive; / = no result shown.

SMILES	PfHsp90 set2	tim23-1 inh	tim10-1 inh	V-ATPase pH	TIM10 inh	tim10-1 conf
Cc1ccc(OCc2n[nH]c(=S)n2C2CCCCC2)cc1	90.3*	40.2	33.9	-2.4	38.5	/
CC(C)(C)c1nnc(N/N=C/c2cc(Br)ccc2O)n(N)c1=O	105.1*	/	/	0.2	/	/
O=C(CC1C(=O)NCCN1Cc1ccccc1C(F)(F)F)NCCN1CCCCC1=O (stereo unspecified)	-10.3	14.9	17.5	5.1	-1.0	/
COc1ccc(C(CCNC(C)c2ccccc2)c2ccc(F)cc2)cc1 (stereo unspecified)	6.2	44.6	51.2*	-1.4	18.7	36.2*
O=C(c1cc(COc2ccc(F)cc2F)on1)N1CCSCC1	/	-10.7	12.8	3.2	11.7	/
COc1cccc(N(C(=O)c2nc3nccc(C)n3n2)c2nc3ccccc3s2)c1	-17.0	31.0	48.1*	0.0	18.1	23.8
Cc1ccc(-c2csc3nc[nH]c(=O)c23)cc1C	-7.0	38.9	41.3*	-1.6	21.7	27.0
Cc1cc(OCCOc2cccc3cccnc23)cc(C)c1Cl	-29.9	3.0	41.3*	4.4	24.8	4.0
CCOC(=O)CNC(=O)c1cc(-c2ccccn2)nc2c(C)c(Cl)ccc12	/	27.7	41.4*	1.3	11.1	8.8
Cc1ccc(Cl)cc1N1CCN(C(=O)c2ccc(CS(=O)Cc3ccc(Cl)cc3)o2)CC1 (stereo unspecified)	1.7	3.5	45.1*	3.8	2.1	-20.1
Cc1cccc2cc(CNCc3ccccc3)c(Cl)nc12	6.6	-0.7	-3.2	1.8	-3.5	/
O=C(Nc1cccc(S(=O)(=O)N2CCOCC2)c1)c1ccc2ccccc2n1	-17.4	46.3	27.0	-3.9	22.4	/
Cc1ccc(S(=O)(=O)/N=C(\N)Nc2nc(C)c3ccccc3n2)cc1	7.2	30.9	44.7*	-2.4	6.7	9.9
O=C(COc1ccc(Cl)cc1)NCc1n[nH]c(=O)c2ccccc12	/	7.3	14.9	2.5	16.2	/
Cc1ccc(SC[C@H](Cc2ccccc2)N2CC[C@@H](NC(=O)OCc3ccccc3)CCC2=O)cc1	/	-16.0	14.4	/	1.4	/
N#Cc1c(-c2ccccc2)nc(SCc2cccc(Cl)c2)[nH]c1=O	-32.9	33.3	42.1*	-0.9	17.5	27.1
CN=C(Nc1cc(Cl)ccc1Cl)SC1CC(=O)N(c2ccc(C(=O)OC)cc2)C1=O (stereo unspecified)	/	41.6	43.6*	2.2	14.5	41.8*
O=C(C1COc2ccccc2O1)N1CCN(c2nc3c(F)cc(F)cc3s2)CC1 (stereo unspecified)	-16.3	43.7	40.4*	5.2	15.9	23.4
COc1cccc2sc(N(CCN(C)C)C(=O)/C=C/c3cccs3)nc12	13.2	15.8	14.0	-2.2	-0.6	/
Cc1cc(OCC(=O)N2CCc3ccccc3C2)c2c(-c3ccccc3)cc(=O)oc2c1	-19.9	9.9	46.4*	0.3	28.3	18.9
COc1cccc2[nH]c(C(=O)NCC3CCCO3)cc12 (stereo unspecified)	14.7	-3.6	8.4	2.2	-4.0	/
COc1cc(-c2cc(=O)c3c(O)cc(O)cc3o2)ccc1O	/	-10.5	-6.5	/	-4.4	/
COCCn1c(SCC(=O)Nc2cc(C)cc(C)c2)nnc1C(C)C	1.4	15.2	11.7	-6.1	-7.0	/
CCCN1C(=O)S/C(=C/c2ccc(N3CCOCC3)o2)C1=O	25.8	31.9	41.1*	-4.2	22.8	38.1*
O=C(CCNc1ccc(Cl)c(C(F)(F)F)c1)c1ccco1	1.1	28.2	43.4*	-1.8	21.0	22.3
SMILES	PfHsp90 set2	tim23-1 inh	tim10-1 inh	V-ATPase pH	TIM10 inh	tim10-1 conf
O=C(Cc1ccccc1)N/N=C/c1ccc2cccc(O)c2n1	-0.1	47.8	46.9*	2.4	20.0	34.5*
O=C(NCc1ccco1)C(=O)NCC1OCCN1C(=O)c1ccc(Cl)cc1 (stereo unspecified)	4.8	12.1	-4.0	7.8	-5.0	/
O=C(C1CCCN(S(=O)(=O)c2cc(Cl)ccc2Cl)C1)N1CCCC1 (stereo unspecified)	-25.8	1.5	4.4	-3.3	-7.4	/
COc1ccc(C(=O)NCC(C)(C)N2CCOCC2)cc1S(=O)(=O)NCc1ccc(Cl)cc1	-26.8	/	/	21.4*	/	/
CC1CCC/C(=N\NC(=S)Nc2ccccc2)C1 (stereo unspecified)	-34.9	21.0	27.7	-2.0	25.2	/
OCCC#Cc1c(-c2ccsc2)sc2ccccc12	2.5	-0.4	46.4*	-4.8	2.0	28.5
Cc1c(NC(=O)/C(C#N)=C/c2ccc(-c3ccc(Cl)cc3)o2)c(=O)n(-c2ccccc2)n1C	-4.2	31.6	41.6*	-3.4	33.6	29.8*
O=C(O)Cn1cc(/C=C/[N+](=O)[O-])c2ccccc21	-9.7	7.1	-3.9	-0.3	0.4	/
CCOC(=O)C(=O)Nc1ccc(F)cc1	-7.7	5.5	12.7	4.1	-0.3	/
Cc1cccc2c1nc(-c1ccccc1)n1nnnc21	/	9.3	17.9	-1.7	-3.2	/
CCOC(=O)CNC(=O)C1c2ccccc2Oc2ccccc21	-18.1	13.3	-3.2	-1.7	-9.2	/
COc1ccc(Br)c(C(=O)OCC(=O)NC2CCCCCC2)c1	-17.8	42.9	11.3	1.6	7.6	/
COc1ccc(NC(=O)c2ccc(CN3CCN(c4ccccc4)CC3)cc2)cc1	9.5	15.7	13.7	1.4	5.8	/
O=C(c1ccc(-c2ccccc2)c(F)c1)C1CCCN(C(=O)c2cncs2)C1 (stereo unspecified)	88.8*	-170.2	-117.1	1.0	-28.5	/
COc1ccccc1NC(=O)COC(=O)c1ccc(N2CCCC2=O)cc1	-3.3	-1.8	-1.0	-1.7	7.4	/
CC(C)(C)C(=O)NCC12C=CC(O1)C1C(=O)N(c3ccccc3)C(=O)C12 (stereo unspecified)	103.6*	-3.0	9.7	-2.1	7.3	/
O=C(COC(=O)CCC(=O)c1cccs1)NC(=O)c1ccc(OC(F)F)cc1	-15.2	6.1	8.0	1.3	1.0	/
CN1C2CCC1CC(NS(=O)(=O)c1ccc(C#N)cc1)C2 (stereo unspecified)	-11.8	-9.7	-1.9	-2.9	-10.6	/
CNC(=O)c1ccsc1NC(=O)c1ccc(Cl)s1	-9.4	49.1	43.7*	-4.7	21.1	31.9*
Cc1ccc(NC(=O)c2sc3ncnc(N4CCN(c5ccccn5)CC4)c3c2C)c(C)c1	-9.1	34.2	47.9*	-1.1	12.6	24.4
CN(C)c1cccc(C(=O)OCC(=O)NC2CCCC2)c1	-7.2	11.5	21.5	-3.0	-8.2	/
O=C(NC1CCCC1)C(c1cccnc1)N(C(=O)c1csnn1)c1ccccc1Cl (stereo unspecified)	-5.9	-2.0	-13.4	3.1	10.8	/
CC[C@@]1(C(=O)OC)N[C@H](CN(C)S(=O)(=O)c2ccc(C(C)(C)C)cc2)[C@@H]2C(=O)N(C)C(=O)[C@@H]21	-7.5	1.5	2.6	-0.6	0.3	/
Cc1ccc(C(=O)O/N=C2\CCSc3ccc(C)cc32)cc1	/	37.2	40.1*	-2.6	29.2	32.8*
